This is part of a sample that, as a whole, favours compounds with a hit. Of some 83,000 tested, about 20% had one in any assay.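 Note: values are percent growth. 100 is the growth of untreated cells, values between 100 and 0 indicate rising inhibition; between -100 and 0 indicates cell death.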 The source made the active and inactive calls. How the source made its calls: active means growth percent below 10; inactive means the rest.
These compounds were tested on NCI-H460 lung (assay: NCI-60 one-dose screen, 48 h (100 = growth as untreated, 0 = no growth, -100 = all killed)). Conditions: 10 µM unless noted.
With `NNC(=O)c1sc2nc(-c3cnccn3)cc(-c3cccs3)c2c1N` the growth was 103% (inactive). `Cn1cc(-c2nnc(N)nc2-c2cn(C)c3ccc(F)cc23)c2cc(F)ccc21` was tested, and the growth was 102% (inactive). With `COc1ccccc1/C=C/C=N/NC1=NC2C(S1)N(C)C(=O)N2c1ccccc1` (configuration not stated) the growth was 2.27% (active). With `C[C@H]1[C@H](C)CC[C@]2(COC(=O)c3cccnc3)CC[C@]3(C)C(=CC[C@@H]4[C@@]5(C)CCCNC(C)(C)[C@@H]5CC[C@]43C)[C@H]12` the growth was 65.1% (inactive).

These compounds were tested on HOP-92 NSCLC in the same assay as above. Conditions: 10 µM unless noted.
In the case of `CC1(C)CC[C@]2(C(=O)O)CC[C@]3(C)C(=CCC4[C@@]5(C)C[C@@H](O)[C@@H]6OC(c7ccccc7O)OC[C@@]6(C)C5CC[C@]43C)C2C1` (some centres not stated), the growth was 52% (inactive). With `CN(c1ccc(Br)cc1)S(=O)(=O)c1ccc(-c2cnc(C3CC3)o2)cc1` the growth was 87.1% (inactive). `CN1CCN(c2nc(-c3csc(-c4ccncc4)n3)cc3ccccc23)CC1` was tested, and the growth was 15.3% (inactive). For `O=C(O)c1ccc(-n2cc(CNc3ccc(F)cc3)c(-c3ccc(C(F)(F)F)cc3)n2)cc1`, the growth was 78.3% (inactive). In the case of `CSc1nccc(-c2c(-c3ccc(F)c(OCc4ccc(F)cc4)c3)nc3sccn23)n1`, the growth was 54.5% (inactive). In the case of `O=C(COc1ccc(C2SCC(=O)N2c2ccccc2)cc1)c1ccccc1` (configuration not stated), the growth was 86.8% (inactive). For `O=C(O)CNS(=O)(=O)c1ccc(Oc2ccc(S(=O)(=O)NCC(=O)O)cc2)cc1`, the growth was 103% (inactive). `Cn1nc(Nc2ccccc2)c(C(=O)NN)c1N` was tested, and the growth was 111% (inactive). In the case of `COc1cc(/C=N/n2cnc3oc(-c4ccccc4)cc3c2=N)cc(CN2CCN(C)CC2)c1O`, the growth was 74.9% (inactive). For `CC(C)SC1=NC(=C(C(=N1)NC2=ClC=CC=C2)C#N)C3=CC=CC=C3`, the growth was 76.6% (inactive). `NS(=O)(=O)c1ccc(Nc2nc(N/N=C/c3ccc(F)cc3)nc(Nc3ccccc3)n2)cc1` was tested, and the growth was 63.5% (inactive). In the case of `C#C[C@]1(O)CC[C@H]2[C@@H]3CC=C4c5sc(Nc6cccc(C)n6)nc5CC[C@]4(C)[C@H]3CC[C@@]21C`, the growth was 1.75% (active). `CNC(=O)c1cc(Oc2ccc3nc(NC(=O)c4cc(C)cc(C)c4)sc3c2)ccn1` was tested, and the growth was 9.05% (active). For `C=C(C)[C@@H]1CC[C@]2(COS(C)(=O)=O)CC[C@]3(C)[C@H](CC[C@@H]4[C@@]5(C)CCCNC(C)(C)[C@@H]5CC[C@]43C)[C@@H]12`, the growth was 76.4% (inactive). In the case of `CC(C)=CCc1c2c(c(O)c3c1O[C@]14C(=C[C@@H]5C[C@H]1C(C)(C)O[C@@]4(C/C=C(/C)C(=O)O)C5=O)C3=O)CC(O)C(C)(C)O2` (some centres not stated), the growth was -8.8% (active). In the case of `O=C(Cn1cc(CN2C(=O)c3ccc([N+](=O)[O-])cc3C2=O)nn1)Nc1ccccc1Br`, the growth was 114% (inactive). For `COc1cc(-c2nc(SCc3ccc(C)cc3)[nH]c(=O)c2C#N)ccc1OCc1ccccc1`, the growth was 113% (inactive). In the case of `CC(C)N=C(N/C(N)=N/c1nc2ccccc2s1)NC(C)C`, the growth was 30.8% (inactive). For `O=C(Nc1cc(Cl)cc(Cl)c1)Nc1ccc2oc(=O)ccc2c1`, the growth was -26.6% (active). For `CS(=O)(=O)c1nccc(-c2c(-c3ccc(F)c(OCc4ccccc4)c3)nc3sccn23)n1`, the growth was -5.33% (active). For `COc1ccc(C2C(C#N)=C(N)Oc3c2sc2ccc(C)cc32)cc1` (configuration not stated), the growth was 72.1% (inactive). `C#C[C@]1(O)CC[C@H]2[C@@H]3CC=C4c5sc(-c6ccccn6)nc5CC[C@]4(C)[C@H]3CC[C@@]21C` was tested, and the growth was 110% (inactive). For `COc1ccc(OC)c([C@H]2c3[nH]c4ccccc4c3C[C@H]3C(=O)N(CCCCCCC(=O)NO)CC(=O)N23)c1`, the growth was 82% (inactive). With `Cc1cnc2nc(NN)[nH]n12` the growth was 100% (inactive). `COc1ccc(-c2nc3cc(Cl)c(Cl)cc3n2CC(=O)N=Nc2c(O)[nH]c3ccc(Br)cc23)cc1` was tested, and the growth was -34% (active). With `O=C(NCCCCCCNC(=O)c1c2c(nc3ccccc13)-c1cccnc1SC2)c1c2c(nc3ccccc13)-c1cccnc1SC2` the growth was 50.8% (inactive). `COc1ccc(-c2ccc3c4c(cccc24)C(=O)N(N2C(=O)c4cccc5cccc(c45)C2=O)C3=O)cc1` was tested, and the growth was 75.6% (inactive). In the case of `COc1ccc(-c2nc3cc(Cl)c(Cl)cc3n2CC(=O)N=Nc2c(O)[nH]c3ccc(Cl)cc23)cc1`, the growth was -28% (active). With `CCOC(=O)c1c(NCC(=O)Nc2ccc(Br)cc2)sc2c1CCCC2` the growth was 67.7% (inactive). `CN1C(=O)/C(=C/C=C/c2ccco2)SC1=S` was tested, and the growth was 98.9% (inactive). For `COc1ccc(-c2nnc(SCc3ccc(O)c4ncccc34)o2)cc1`, the growth was -2.2% (active). `C#CCOc1ccc(/C=N/Nc2nc(-c3cc4cc(Br)cc(Br)c4oc3=O)cs2)cc1` was tested, and the growth was 89.3% (inactive). `CS(=O)c1nccc(-c2c(-c3ccc(F)c(OCCc4ccc(F)cc4)c3)nc3sccn23)n1` (configuration not stated) was tested, and the growth was 47.1% (inactive). For `O=C1[C@@H]2Cc3c([nH]c4ccccc34)[C@H](c3c(Cl)cccc3Cl)N2C(=O)CN1C1CCN(Cc2c(F)cccc2F)CC1`, the growth was 75.9% (inactive). In the case of `NNC(=O)c1sc2nc(-c3cnccn3)cc(-c3cccs3)c2c1N`, the growth was 101% (inactive). For `Cn1cc(-c2nnc(N)nc2-c2cn(C)c3ccc(F)cc23)c2cc(F)ccc21`, the growth was 116% (inactive). In the case of `COc1ccccc1/C=C/C=N/NC1=NC2C(S1)N(C)C(=O)N2c1ccccc1` (configuration not stated), the growth was 38.9% (inactive). For `C[C@H]1[C@H](C)CC[C@]2(COC(=O)c3cccnc3)CC[C@]3(C)C(=CC[C@@H]4[C@@]5(C)CCCNC(C)(C)[C@@H]5CC[C@]43C)[C@H]12`, the growth was 67.5% (inactive).

Reference: PubChem BioAssay (NCI)
